Assay results reported in PubChem BioAssay (NCI).
The panel holds about 83,000 compounds, 20% with a hit somewhere; the sample as a whole holds those more often.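 In brief: 96-well plates, 48 h treatment, single concentration, percent growth endpoint.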 The source made the active and inactive calls. The calls were made as follows: active = growth percent below 10; inactive = the rest.

How the values were obtained:
Assay in all cases: NCI-60 one-dose screen, 48 h (100 = growth as untreated, 0 = no growth, -100 = all killed)
Conditions in all cases: 10 µM unless noted
SR leukemia = tested on: SR leukemia
OVCAR-8 ovarian = tested on: OVCAR-8 ovarian
OVCAR-5 ovarian = tested on: OVCAR-5 ovarian
OVCAR-4 ovarian = tested on: OVCAR-4 ovarian
SK-OV-3 ovarian = tested on: SK-OV-3 ovarian
IGROV1 ovarian = tested on: IGROV1 ovarian
OVCAR-3 ovarian = tested on: OVCAR-3 ovarian
HS 578T breast = tested on: HS 578T breast
NCI/ADR-RES ovarian = tested on: NCI/ADR-RES ovarian
T-47D breast = tested on: T-47D breast
BT-549 breast = tested on: BT-549 breast
SW-620 colon = tested on: SW-620 colon
MCF7 breast = tested on: MCF7 breast
HCT-116 colon = tested on: HCT-116 colon
HCC-2998 colon = tested on: HCC-2998 colon
MDA-MB-435 melanoma = tested on: MDA-MB-435 melanoma
KM12 colon = tested on: KM12 colon

Measured: growth

CCc1cccc2c1S/C(=C/c1ccc(Cl)cc1)C2=O
inactive: SR leukemia 79% | OVCAR-8 ovarian 101% | OVCAR-5 ovarian 100% | OVCAR-4 ovarian 93.5% | SK-OV-3 ovarian 85.7% | IGROV1 ovarian 65.6% | OVCAR-3 ovarian 104% | HS 578T breast 88% | NCI/ADR-RES ovarian 101% | T-47D breast 68.2% | BT-549 breast 112% | SW-620 colon 94.5% | MCF7 breast 52.1% | HCT-116 colon 91.8% | HCC-2998 colon 110%

Cc1ccc(/C=C(\C#N)n2nc3cccc(F)c3n2)cc1
inactive: SR leukemia 62.8% | OVCAR-8 ovarian 94.2% | OVCAR-5 ovarian 97.1% | OVCAR-4 ovarian 97% | SK-OV-3 ovarian 107% | IGROV1 ovarian 90.9% | OVCAR-3 ovarian 84.4% | HS 578T breast 91.5% | NCI/ADR-RES ovarian 86% | T-47D breast 74% | BT-549 breast 102% | MDA-MB-435 melanoma 51.1% | SW-620 colon 94.3% | MCF7 breast 54.1% | HCT-116 colon 70.7% | HCC-2998 colon 105% | KM12 colon 68.2%

NCCCNc1nc2ccc(Cl)cc2c2c(=O)c3cc(F)ccc3sc12
active: SR leukemia -27.4% | OVCAR-3 ovarian 8.74% | SW-620 colon -79% | HCT-116 colon -47.8% | HCC-2998 colon -40.8%
inactive: OVCAR-8 ovarian 57.3% | OVCAR-5 ovarian 83.5% | OVCAR-4 ovarian 11.3% | SK-OV-3 ovarian 89.4% | IGROV1 ovarian 52.8% | HS 578T breast 65.9% | NCI/ADR-RES ovarian 65.9% | T-47D breast 76.3% | BT-549 breast 106% | MDA-MB-435 melanoma 30.8% | KM12 colon 11.8%

NCCNc1nc2ccccc2c2c(=O)c3cccc(F)c3sc12
inactive: SR leukemia 12.3% | OVCAR-8 ovarian 46.5% | OVCAR-5 ovarian 81.8% | OVCAR-4 ovarian 48.3% | SK-OV-3 ovarian 78.8% | IGROV1 ovarian 48% | OVCAR-3 ovarian 53.1% | HS 578T breast 67.6% | NCI/ADR-RES ovarian 53.9% | T-47D breast 70.7% | BT-549 breast 98.5% | MDA-MB-435 melanoma 58.5% | SW-620 colon 17.7% | MCF7 breast 45.1% | HCT-116 colon 15.1% | HCC-2998 colon 15.5% | KM12 colon 34.3%

O=C1/C(=C/c2ccccc2[N+](=O)[O-])Oc2ccc(O)c(O)c21
inactive: SR leukemia 36.1% | OVCAR-8 ovarian 25.5% | OVCAR-5 ovarian 48.8% | OVCAR-4 ovarian 47.9% | SK-OV-3 ovarian 93.1% | IGROV1 ovarian 48.5% | OVCAR-3 ovarian 35.1% | HS 578T breast 21.1% | NCI/ADR-RES ovarian 37.6% | T-47D breast 39.8% | BT-549 breast 52.9% | SW-620 colon 28.5% | MCF7 breast 21.2% | HCT-116 colon 21.6% | HCC-2998 colon 57.9% | KM12 colon 37.5%

c1ccc2c(c1)Nc1ccncc1S2
inactive: SR leukemia 200% | OVCAR-8 ovarian 101% | OVCAR-5 ovarian 89.5% | OVCAR-4 ovarian 93.1% | SK-OV-3 ovarian 112% | IGROV1 ovarian 99.4% | OVCAR-3 ovarian 119% | HS 578T breast 102% | NCI/ADR-RES ovarian 107% | T-47D breast 95.3% | BT-549 breast 75% | MDA-MB-435 melanoma 121% | SW-620 colon 92.5% | MCF7 breast 100% | HCT-116 colon 82% | KM12 colon 103%

CCOC(=O)C1=C(N)Oc2c(sc3c(C)cccc23)C1c1ccc(Cl)cc1 (stereo unspecified)
active: OVCAR-3 ovarian 0.78% | MCF7 breast 8.74%
inactive: SR leukemia 17.5% | OVCAR-8 ovarian 36.8% | OVCAR-5 ovarian 41.6% | OVCAR-4 ovarian 56.6% | SK-OV-3 ovarian 54.7% | IGROV1 ovarian 22.6% | HS 578T breast 18.9% | NCI/ADR-RES ovarian 24.6% | T-47D breast 17.6% | BT-549 breast 65.7% | SW-620 colon 23.7% | HCT-116 colon 23.9% | HCC-2998 colon 49.3% | KM12 colon 15.3%

CN1CCN(CC(=O)N2c3cccc4cccc(c34)N(C(=O)CN3CCN(C)CC3)C2c2cn(-c3ccccc3)nc2-c2cccc([N+](=O)[O-])c2)CC1
inactive: OVCAR-5 ovarian 20.5% | HS 578T breast 28.6% | NCI/ADR-RES ovarian 72.4% | BT-549 breast 71.2% | KM12 colon 26%
active: SR leukemia -17.2% | OVCAR-8 ovarian -8.45% | OVCAR-4 ovarian -21.8% | SK-OV-3 ovarian -14.4% | IGROV1 ovarian 4.75% | OVCAR-3 ovarian -57.6% | T-47D breast -75.8% | MDA-MB-435 melanoma -42.6% | SW-620 colon -26.4% | MCF7 breast -71.1% | HCT-116 colon -58.2% | HCC-2998 colon -52.9%

NCCOc1ncccc1/C=C1\C2C=CC=CC2C2C=CC(F)=CC12 (stereo unspecified)
inactive: OVCAR-8 ovarian 25.7% | OVCAR-5 ovarian 31.3% | OVCAR-4 ovarian 68.3% | SK-OV-3 ovarian 20.1% | IGROV1 ovarian 29.9% | OVCAR-3 ovarian 35% | HS 578T breast 61.5% | NCI/ADR-RES ovarian 27.8% | T-47D breast 33.1% | BT-549 breast 84.7% | MDA-MB-435 melanoma 63.4% | SW-620 colon 13.3% | HCT-116 colon 22.2% | KM12 colon 29%
active: SR leukemia 0.916% | HCC-2998 colon 4.37%

COc1ccc(CNC(=O)[C@H](O)[C@@H](N)Cc2ccccc2)cc1
inactive: SR leukemia 93.4% | OVCAR-8 ovarian 108% | OVCAR-5 ovarian 98% | OVCAR-4 ovarian 104% | SK-OV-3 ovarian 110% | IGROV1 ovarian 109% | OVCAR-3 ovarian 119% | HS 578T breast 102% | NCI/ADR-RES ovarian 109% | T-47D breast 110% | BT-549 breast 109% | MDA-MB-435 melanoma 104% | SW-620 colon 104% | MCF7 breast 94.5% | HCT-116 colon 109% | HCC-2998 colon 105% | KM12 colon 101%

Cc1ccc(C(CC(=O)O)c2c(C)[nH][nH]c2=O)cc1 (stereo unspecified)
inactive: SR leukemia 99% | OVCAR-8 ovarian 101% | OVCAR-5 ovarian 106% | OVCAR-4 ovarian 111% | SK-OV-3 ovarian 97.7% | IGROV1 ovarian 105% | OVCAR-3 ovarian 109% | HS 578T breast 109% | NCI/ADR-RES ovarian 102% | T-47D breast 86.6% | BT-549 breast 103% | SW-620 colon 108% | MCF7 breast 100% | HCT-116 colon 107% | HCC-2998 colon 108%

CCc1cccc2c3c(sc12)C(c1ccc(Cl)cc1)C(C#N)=C(N)O3 (stereo unspecified)
active: OVCAR-3 ovarian 2.19% | HS 578T breast 4.92%
inactive: SR leukemia 13.6% | OVCAR-8 ovarian 29.4% | OVCAR-5 ovarian 24.6% | OVCAR-4 ovarian 75.2% | SK-OV-3 ovarian 58.3% | IGROV1 ovarian 30.2% | NCI/ADR-RES ovarian 19.2% | T-47D breast 27.8% | BT-549 breast 50.8% | SW-620 colon 33.4% | MCF7 breast 10.3% | HCT-116 colon 17.9% | HCC-2998 colon 17.5%

CN(C)CCCNc1nc2ccccc2c2c(=O)c3cc(F)ccc3sc12
inactive: OVCAR-8 ovarian 45.3% | OVCAR-5 ovarian 73.7% | OVCAR-4 ovarian 36.6% | SK-OV-3 ovarian 78.1% | IGROV1 ovarian 40.5% | OVCAR-3 ovarian 26% | HS 578T breast 46.7% | NCI/ADR-RES ovarian 43% | T-47D breast 43.1% | BT-549 breast 100% | MCF7 breast 18.5%
active: SR leukemia -37.9% | MDA-MB-435 melanoma -79.7% | SW-620 colon -51.4% | HCT-116 colon -47% | HCC-2998 colon -80.4% | KM12 colon 3.81%

CCOC(=O)c1cn2ncnc(Oc3ccc(NC(=O)NCCN4CCN(C)CC4)c(Cl)c3)c2c1C
inactive: OVCAR-8 ovarian 64.7% | OVCAR-5 ovarian 97.1% | OVCAR-4 ovarian 72.3% | SK-OV-3 ovarian 95.2% | IGROV1 ovarian 73.3% | OVCAR-3 ovarian 76.2% | HS 578T breast 74.3% | NCI/ADR-RES ovarian 90.8% | T-47D breast 25.5% | BT-549 breast 77.8% | MDA-MB-435 melanoma 40.7% | SW-620 colon 69% | MCF7 breast 65.5% | HCT-116 colon 45.3% | HCC-2998 colon 89.2% | KM12 colon 91.4%
active: SR leukemia -13.9%

CCOC(=O)c1cnn2c3ccccc3n(S(=O)(=O)c3ccc(OC)cc3)c12
inactive: SR leukemia 14% | OVCAR-8 ovarian 27.5% | OVCAR-5 ovarian 42.5% | OVCAR-4 ovarian 71.4% | SK-OV-3 ovarian 48.2% | IGROV1 ovarian 28.6% | HS 578T breast 37.3% | T-47D breast 71.8% | BT-549 breast 17.5% | SW-620 colon 25.9% | MCF7 breast 18.5% | HCT-116 colon 14.4% | HCC-2998 colon 16.9% | KM12 colon 25.9%
active: OVCAR-3 ovarian 0.973% | NCI/ADR-RES ovarian 0.145% | MDA-MB-435 melanoma 2.91%

NCCCNc1nc2ccccc2c2c(=O)c3cccc(F)c3sc12
active: SR leukemia -16.7% | SW-620 colon -62.5% | HCT-116 colon -72.5% | HCC-2998 colon -46% | KM12 colon 4%
inactive: OVCAR-8 ovarian 29% | OVCAR-5 ovarian 66.9% | OVCAR-4 ovarian 26.2% | SK-OV-3 ovarian 58.5% | IGROV1 ovarian 32.5% | OVCAR-3 ovarian 18.5% | HS 578T breast 52.4% | NCI/ADR-RES ovarian 30.3% | T-47D breast 60.3% | MDA-MB-435 melanoma 16.5% | MCF7 breast 19.9%

C(=N/Nc1ncnc2nc[nH]c12)/c1ccccn1
active: IGROV1 ovarian -8.74%
inactive: SR leukemia 25.7% | OVCAR-8 ovarian 28.5% | OVCAR-5 ovarian 50.8% | OVCAR-4 ovarian 31.9% | SK-OV-3 ovarian 28.9% | OVCAR-3 ovarian 51% | HS 578T breast 64.1% | T-47D breast 30.2% | BT-549 breast 54.7% | MDA-MB-435 melanoma 39.5% | SW-620 colon 36.8% | HCT-116 colon 28.1% | HCC-2998 colon 28.2% | KM12 colon 36.3%

COc1ccc(N)c(N)c1
inactive: SR leukemia 121% | OVCAR-8 ovarian 108% | OVCAR-5 ovarian 110% | OVCAR-4 ovarian 103% | SK-OV-3 ovarian 96.9% | IGROV1 ovarian 107% | OVCAR-3 ovarian 125% | HS 578T breast 110% | T-47D breast 92.6% | BT-549 breast 88% | MDA-MB-435 melanoma 101% | SW-620 colon 109% | HCT-116 colon 96.1% | HCC-2998 colon 92.7% | KM12 colon 101%

O=C(CCN1C(=O)/C(=C/c2ccc(O)cc2)SC1=S)Nc1ccc(Cl)cc1
inactive: SR leukemia 110% | OVCAR-8 ovarian 97% | OVCAR-5 ovarian 95.6% | OVCAR-4 ovarian 91.1% | SK-OV-3 ovarian 71.8% | IGROV1 ovarian 79.7% | OVCAR-3 ovarian 99.4% | HS 578T breast 92.8% | NCI/ADR-RES ovarian 104% | T-47D breast 102% | BT-549 breast 99.8% | SW-620 colon 101% | MCF7 breast 89% | HCT-116 colon 92.2% | HCC-2998 colon 115% | KM12 colon 97.7%
